Measured values: PubChem BioAssay AID1241 (SRMLSC, 2008)
The campaign covered roughly 1,200 compounds. About 840 (70%) were called active. No rule for the calls is given here. So high a share suggests a set chosen from earlier hits. A selection follows. Potency and affinity values are given separately.

Assay: NF-kB promoter reporter activators, neuronal cells, dose response, cell-based, SH-SY5Y, luciferase (AID 1241)
Details: series mostly up to 30 µM

Fold induction over control, inactive:
COc1ccc(-[n+]2c(C)cc(/C=C3\Sc4ccccc4N3C)cc2C)cc1, Cc1ccc(C2=NN3C(C2)c2ccccc2OC32C(=O)Nc3ccccc32)cc1 (stereo not given), Cc1[nH]n(-c2ccccc2)c(=O)c1C=NC1CCCCC1, C=CCN=Cc1c(C)[nH]n(-c2ccccc2)c1=O, O=C(Nc1ccccc1O)c1ccc(Cl)cc1, CCOC(=O)c1noc(C)c1C(=O)Nc1nccs1, COc1cccc(NC(=S)N(CCN(C)C)Cc2cccs2)c1, O=C(c1ccco1)n1c(=S)nc2ccccn21, Cc1ccc(C(=O)CSc2nsc(C)c2C#N)cc1, Cc1cccc2nc(=S)n(C(=O)c3ccco3)n12, CCOC1CS(=O)(=O)CC1OCC (stereo not given), O=C(c1ccccc1)c1ccccc1C(=O)N1CCCC1, Cc1cccc(/C(N)=N/OC(=O)c2cccs2)c1, COc1ccc(N=C2C(=Nc3ccc(OC)cc3)N(c3ccccc3)C(=S)N2C(=O)c2ccc(Cl)cc2)cc1, COc1ccc(N=c2sc3ccccc3n2C)cc1, COc1cc(C2C(S(=O)(=O)c3ccccc3)CON2C)ccc1OCc1ccc(F)cc1 (stereo not given), O=C(Oc1ccccc1/C=C\C(=O)c1cc2ccccc2o1)c1ccccc1, Cn1c(SCc2ccc(C#N)cc2Cl)nc2ccccc21, c1ccc2nc3c(nc2c1)[nH]c1ccccc13, c1ccc(C2=Nc3ccccc3SC2c2nc3ccccc3[nH]2)cc1 (stereo not given), COC(=O)c1ccc(COn2nnc3ccccc32)cc1, CCCOc1ccc2c3c(c(=O)oc2c1OCCC)CCC3, O=C(NCCCN1CCOCC1)c1cc(-c2ccccc2)on1, COc1ccccc1-c1cc(C(=O)N2CCCCC2)no1, O=C(Oc1ccc(-c2ccccc2)cc1)N1CCCCC1, O=C(NCCN1CCOCC1)c1cc(-c2ccccc2)on1, Cc1cccc(-c2cc3nc(C)cc(C)n3n2)c1, CNc1nc(-c2ccccn2)nnc1-c1ccccc1, CN1CCN(CC(=O)N2c3ccccc3C(C)(c3ccccc3)CC2(C)C)CC1 (stereo not given), Cc1cccc(-c2noc(-c3ccc(F)cc3)n2)c1, O=C(Nc1ccc(N2CCCC2=O)cc1)c1cccc(F)c1, O=C(CSc1nc(Nc2ccccc2)nc(N2CCOCC2)n1)Nc1ccccc1Cl, Cc1ccc(-c2cnc3cc(C)nn3c2)cc1, CCCc1cc(C(=O)Nc2cc(Br)ccc2O)no1, N#Cc1ncc(-c2ccc3c(c2)OCCOCCOCCOCCOCCO3)nc1C#N
